Source: paper PMC9838217, “Structure of SALL4 zinc finger domain reveals link between AT-rich DNA binding and Okihiro syndrome”
Residue numbers refer to the chain shown, from its start.

Legend:
Assay in all cases: HT-SELEX; high values mean tight binding
Details in all cases: protein: recombinant; vector His6-GST; dsDNA, one strand shown
SALL4 ZFC4 WT (HT-SELEX) = biological target: T1, SALL4 ZFC4 WT (HT-SELEX) (Mus musculus, UniProt Q8BX22 870-940)
T1 sequence: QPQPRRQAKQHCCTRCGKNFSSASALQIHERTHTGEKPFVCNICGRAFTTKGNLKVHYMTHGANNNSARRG
Summary of the method: (§1)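 A 100 µl reaction of 10 mM Tris–HCl pH 7.5, 50 mM NaCl, poly(dI-dC) and DTT held purified recombinant mouse SALL4 zinc finger cluster 4 (residues 870–940, 1 µg) and library DNA (1.5 µg first cycle, 200 ng later) for 10 min at room temperature. Complexes captured on Ni2+ beads were washed, PCR-amplified and reselected for up to 6 cycles, in triplicate, then MiSeq-sequenced and scanned for 6-mers. Binding signal is the read fraction of each canonical k-mer expressed as fold change over the initial random library.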

[1] = biological target: T2, SALL4 ZFC4 R900W (HT-SELEX) (Mus musculus, UniProt Q8BX22 870-940, R900W)
T2 sequence: T1 sequence with R31W
Summary of the method: as §1

[2] = biological target: T3, SALL4 ZFC4 G921D (HT-SELEX) (Mus musculus, UniProt Q8BX22 870-940, G921D)
T3 sequence: T1 sequence with G52D
Summary of the method: as §1

Sequence	binding signal (SALL4 ZFC4 WT (HT-SELEX)) [fold-change vs cycle 0]	binding signal [1] [fold-change vs cycle 0]	binding signal [2] [fold-change vs cycle 0]
GAGGAC	0.456 ± 0.0333	0.581 ± 0.0167	0.671 ± 0.0146
ACTCAC	0.877 ± 0.0278	0.97 ± 0.0118	1.02 ± 0.0114
GTCACA	0.677 ± 0.0487	0.804 ± 0.0553	0.861 ± 0.0406
ATAGTA	2.1 ± 0.131	2.08 ± 0.149	1.83 ± 0.209
ACTATC	1.35 ± 0.0436	1.45 ± 0.0712	1.39 ± 0.1
GCTGAA	0.582 ± 0.0146	0.67 ± 0.0322	0.774 ± 0.0356
CAGCTC	0.332 ± 0.0301	0.394 ± 0.00722	0.526 ± 0.0361
GATACC	0.884 ± 0.044	0.969 ± 0.034	1.04 ± 0.0218
CTCACA	0.786 ± 0.0522	0.895 ± 0.0341	0.9459 ± 0.00888
ACCGGA	0.381 ± 0.0137	0.447 ± 0.0161	0.56 ± 0.0517
ATGTAC	1.295 ± 0.0117	1.38 ± 0.0189	1.32 ± 0.0512
CAAACG	0.563 ± 0.00697	0.704 ± 0.014	0.777 ± 0.055
CGAGAA	0.725 ± 0.0428	0.818 ± 0.0294	0.857 ± 0.0383
AAAGCG	0.393 ± 0.0227	0.489 ± 0.0338	0.601 ± 0.0731
AAAATG	1.68 ± 0.0946	1.56 ± 0.0588	1.46 ± 0.0958
CACCTC	0.511 ± 0.0163	0.563 ± 0.0344	0.689 ± 0.0609
GAATTA	2.39 ± 0.113	1.95 ± 0.0992	1.75 ± 0.12
AATACA	2.08 ± 0.131	1.92 ± 0.0574	1.74 ± 0.0979
CGTATC	0.723 ± 0.0291	0.818 ± 0.0282	0.89 ± 0.0234
ATGGGA	0.904 ± 0.0547	0.99 ± 0.053	0.966 ± 0.0349
GATTCC	0.9 ± 0.0488	0.964 ± 0.0255	1.03 ± 0.0179
GAGTAC	0.903 ± 0.0224	0.992 ± 0.045	1.04 ± 0.0172
AATTCT	2.05 ± 0.0669	1.99 ± 0.104	1.8 ± 0.162

Sequence	binding signal (SALL4 ZFC4 WT (HT-SELEX)) [fold-change vs cycle 0]	binding signal [1] [fold-change vs cycle 0]	binding signal [2] [fold-change vs cycle 0]
AATGCG	0.428 ± 0.0345	0.473 ± 0.0206	0.61 ± 0.0401
ACCTTC	0.842 ± 0.0201	0.982 ± 0.0475	1 ± 0.0224
CGTCCA	0.318 ± 0.0103	0.381 ± 0.0253	0.504 ± 0.0811
CGTAAC	0.768 ± 0.0406	0.887 ± 0.0447	0.922 ± 0.0472
AGATCC	0.821 ± 0.0254	0.949 ± 0.0348	1.045 ± 0.00383
CTCCAC	0.493 ± 0.0188	0.564 ± 0.0173	0.646 ± 0.0596
CCCTTA	0.943 ± 0.0612	1.06 ± 0.0532	1.02 ± 0.0595
CCCAAG	0.456 ± 0.0184	0.532 ± 0.00725	0.619 ± 0.0423
CCGTTC	0.364 ± 0.0226	0.435 ± 0.0276	0.511 ± 0.0586
CAGAAG	0.787 ± 0.03	0.933 ± 0.0195	0.93 ± 0.0319
CGTCTC	0.379 ± 0.0073	0.467 ± 0.0242	0.574 ± 0.0434
CATCGA	0.706 ± 0.0155	0.749 ± 0.0387	0.854 ± 0.0254
AGTATG	1.43 ± 0.0699	1.49 ± 0.072	1.38 ± 0.0928
GCAGAA	0.567 ± 0.022	0.629 ± 0.0163	0.688 ± 0.0217
CACGTA	0.686 ± 0.0318	0.787 ± 0.0109	0.842 ± 0.0109
CGGAAA	0.548 ± 0.0301	0.591 ± 0.00691	0.694 ± 0.0765
AGCGAT	0.553 ± 0.0342	0.644 ± 0.0243	0.766 ± 0.0387
CTCAGC	0.369 ± 0.0266	0.414 ± 0.0118	0.525 ± 0.071
CAGCAG	0.333 ± 0.0334	0.387 ± 0.024	0.523 ± 0.0543
ACAAAG	1.19 ± 0.0417	1.36 ± 0.0499	1.3 ± 0.0198
CTGAAG	0.866 ± 0.0297	1.01 ± 0.0356	1.03 ± 0.0122
ATATTA	4.97 ± 0.422	2.59 ± 0.139	2.22 ± 0.236
